# Data as given in PubChem BioAssay (NCI).
# The panel holds about 79,000 compounds, 15% with a hit somewhere; the sample as a whole holds those more often. A number with no mark means an inactive call. Activity calls are given as the source filed them. Cut-off read from the data, not from the text of the source: active = growth inhibition above about 70%; inactive = the rest. Where a SMILES comes first, the peptide text is derived from it. Bridges are numbered along the chain shown (N, C = ends). [ ]: non-standard residue; d: D form. The star is where a group is joined. PhAc = O=C(Cc1ccccc1)*
# How the values were obtained:
# [1] = NCI Yeast Anticancer Drug Screen. Data for the rad50 strain (AID 155);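 note: 0% = growth of vehicle-only cultures of the same strain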; conditions: S. cerevisiae rad50 strain growth inhibition; at 50.0 µM; stronger effect = higher value
# How it was run: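 Yeast carrying a defined DNA repair defect were exposed to test compounds, and growth was compared with vehicle-treated controls to give percent inhibition.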
# [2] = NCI Yeast Anticancer Drug Screen. Data for the mec2-1 strain (AID 157); conditions: S. cerevisiae mec2-1 strain, at 50.0 µM, stronger effect = higher value
# How it was run: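 Compounds were applied to mec2-1 yeast cells. Their growth was then compared with that of vehicle-treated cultures to give growth inhibition.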
# [3] = NCI Yeast Anticancer Drug Screen. Data for the sgs1 mgt1 strain (AID 161);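 note: 0% = growth of cultures given vehicle only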; conditions: S. cerevisiae sgs1 mgt1 strain, at 50.0 µM, stronger effect = higher value
# How it was run: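 Percent growth inhibition was derived by comparing compound-exposed mutant yeast with vehicle-exposed cultures. The strain carries alterations in DNA damage repair.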
# [4] = NCI Yeast Anticancer Drug Screen. Data for the cln2 rad14 strain (AID 165);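 note: 0% = growth equal to vehicle treated cultures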; conditions: S. cerevisiae cln2 rad14 strain, at 50.0 µM, stronger effect = higher value
# How it was run: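 Strain: cln2 rad14 yeast, altered in cell cycle control and DNA damage repair. Read-out: growth inhibition vs vehicle.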
# [5] = NCI Yeast Anticancer Drug Screen. Data for the bub3 strain (AID 167); conditions: S. cerevisiae bub3 mutant strain, at 50.0 µM, stronger effect = higher value
# How it was run: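 Compounds were applied to a genetically altered yeast strain carrying a cell-cycle control defect. Growth inhibition was scored against vehicle-treated controls.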
# [6] = NCI Yeast Anticancer Drug Screen. Data for the mlh1 rad18 strain (AID 175); conditions: S. cerevisiae mlh1 rad18 strain growth inhibition; at 50.0 µM; stronger effect = higher value
# How it was run: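 A repair-deficient yeast strain is exposed to test compound, and growth is scored relative to vehicle-treated controls.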
Compound,growth inhibition [1],growth inhibition [2],growth inhibition [3],growth inhibition [4],growth inhibition [5],growth inhibition [6]
CC(C)C1CC(N(C)C)=CC(=O)N1 (stereo not given),-41.5%,5.95%,2.75%,-14.4%,10.8%,10.9%
CCN1CCCCC(=N\O)/C(=N/O)CCCC1,-12.8%,-12.2%,-20.1%,-4.2%,-51.6%,-11.8%
Cc1ccc(S(=O)(=O)C23N=NC(C)(C)C2N=NC3(C)C)cc1 (stereo not given),-10.8%,-19.8%,-6.9%,-58%,-46.6%,5.4%
COc1ccc(C2(C)C=C(C)C=C(C)C2=O)cc1 (stereo not given),-5.1%,2.9%,-12.2%,-15.9%,-9.65%,7.75%
Cc1ccc(S(=O)(=O)Nc2ccc(O)cc2)cc1,-11.2%,-15.2%,-15.2%,-27%,-7.6%,-5.4%
Cc1cc(N)ccc1C(=O)O,1.7%,-7.65%,-0.65%,4.15%,5.2%,2.45%
O=C(O)C(Nc1ccc(Cc2ccc(NC(C(=O)O)c3ccccc3)cc2)cc1)c1ccccc1 (stereo not given),94% (active),86% (active),92% (active),-4.5%,37.7%,90% (active)
CCOC/N=C(/N)NC#N,25.6%,2.35%,10.8%,13.1%,-3.4%,33.1%
O=C(NC(c1ccccc1)C(O)C(=O)OCc1ccc2c(c1)C(=O)c1ccccc1C2=O)c1ccccc1 (stereo not given),10.9%,15.4%,-23.3%,-0.15%,-8.9%,20.6%
CC(=O)NC1c2ccccc2-c2ccccc21,-5.1%,34.2%,-1.15%,42%,17.3%,3.8%
CCN(CC)c1ccc(N=Nc2ccc([N+](=O)[O-])cc2OC(=O)/C=C/c2ccccc2)c(OC(=O)/C=C/c2ccccc2)c1,-17.6%,-47.9%,-12.9%,5.6%,-32.5%,-22.8%
CC(C)Nc1ncnc2c1cnn2-c1ccccc1,-5.9%,-17.1%,0.65%,-57.7%,13.5%,-11.3%
CCOC(=O)/C(Cc1nc2ccccc2[nH]c1=O)=N\O,-0.5%,9.95%,5.65%,50.4%,-4.45%,7.7%
COc1c2c(cc3c1C(=O)Cc1ccc4c(c1CN(C)CC3)OCO4)OCO2,7.15%,-3.4%,-1.15%,24.4%,8.95%,7.25%
CC12CCC3c4ccc(O)cc4C(=O)CC3C1CCC2O (stereo not given),-16.1%,7.6%,5.8%,-29.8%,-11.2%,-17.6%
CCN(CC)c1ccc(N=Nc2ccc(C)cc2)cc1,-6.7%,-22.5%,-12.5%,-0.4%,-15.8%,12.1%
CCc1ccccc1NC(=O)/C(CC(=O)c1c(C)n([O-])c2ccccc2[n+]1=O)=N\NS(=O)(=O)c1ccc(C)cc1,-18.8%,-8.25%,-12.3%,12.7%,7.25%,2.5%
CCOC(=O)C(C(=O)CC(C)C)C(C)C (stereo not given),-15.9%,-25.2%,1.1%,-30.4%,2.95%,-5.7%
OCCN(CCO)c1ccc(O)cc1,-6.85%,2.3%,-17.1%,13.6%,-3.6%,-11.7%
NC(=O)c1ccc(NCC2=CC(=O)C=CC2=O)cc1,-9.85%,3.25%,-5.05%,-2.6%,-17.9%,16.8%

Compound,growth inhibition [1],growth inhibition [2],growth inhibition [3],growth inhibition [4],growth inhibition [5],growth inhibition [6]
O=C(Cc1ccccc1)N[C@@H]1COC(=O)[C@@H]2CCCN2C(=O)[C@@H]2CCCN2C1=O (PhAc-[dS]-Pro-Pro; ester 1-C),-33.4%,5.85%,-17.2%,27.4%,-1.7%,-8.95%
CN(C)CC(CN(C)C)C(=O)c1ccc(OC2OC(CO)C(O)C(O)C2O)cc1 (stereo not given),-4.95%,-3.15%,-18.4%,5.15%,-9.35%,2.05%
O=C(/C=C/c1ccc(O)cc1)OC[C@@H](O)COC1OC(CO)C(O)C(O)C1O (stereo not given in full),-5.8%,-5.05%,-4.35%,6.8%,8.2%,-3.65%
C/C(=N/NC(=S)NNC(=S)N(C)c1ccccc1)c1nccc2ccccc12,85.8% (active),87% (active),86% (active),79.2% (active),76.6% (active),79.8% (active)
Nc1ccc([N+](=O)[O-])c(C(=O)O)c1,-10.2%,-26.9%,-15%,15.9%,-15.1%,-6.9%
CC(=O)OC1CCCCCCC1,-13.2%,14.6%,15.5%,-3.2%,19.5%,6.05%
C[N+]([O-])=C(c1ccccc1)c1ccccc1,-15.7%,5.55%,-9.4%,4.5%,-30.8%,-4.9%
Cc1ccc(-n2cnc3c(Cl)ncnc32)cc1[N+](=O)[O-],-4.05%,12.3%,15.1%,-45%,1.65%,10.9%
O=C1/C(=C/c2ccc(O)c(CN3CCCCC3)c2)CCC/C1=C\c1ccc(O)c(CN2CCCCC2)c1,-0.8%,23.9%,1.75%,-8%,-1.9%,19.4%
O=C(NC(COC(=O)c1ccccc1)COC(=O)c1ccccc1)c1ccccc1,29.5%,7.85%,12.8%,12.8%,-1.1%,9.95%
Cc1ccc(N2N=S=CC2=O)cc1,40.7%,11.3%,37.5%,13.4%,20.3%,34%
O=C1CSC(c2cccc(O)c2)N1c1nncs1 (stereo not given),6.75%,12.9%,21.9%,12.7%,14.2%,15.2%
COC(=O)CC1C(OC)OC23CCC1C2(C)CCC1C3CCC2CC(OC(C)=O)CCC21C (stereo not given),28.1%,3%,13.8%,-30.2%,-1.7%,8.5%
COc1cccc(C(N)=O)c1OC,3.35%,8.05%,-10.9%,-22.4%,11.7%,-15.2%
COc1c(C(=O)/C(=N/Nc2cccc(Cl)c2)C(C)=O)c(O)c(OC)c2occc12,-5.15%,-8%,-6.6%,-8.5%,8.2%,7.65%
O=C1c2ccccc2C(=O)N1Cc1ccccc1,3.55%,-16.9%,6.6%,27.4%,0.45%,6.7%
O=C(c1nc2ccc([N+](=O)[O-])cc2[nH]c1=O)C(O)c1ccc2c(c1)OCO2 (stereo not given),32.4%,-9.25%,-11.1%,11.1%,-1.25%,0.35%
CC(=O)Oc1cc(OC(C)=O)c2c(c1)OC(c1ccc(OC(C)=O)c(OC(C)=O)c1)CC2=O (stereo not given),21.4%,3.8%,18.3%,3.95%,3.85%,28%
COc1cc([N+](=O)[O-])c2[nH]c(=O)ccc2c1,-11.7%,19.7%,-4.5%,-7.2%,-2.05%,3.45%
CC(=O)OC(C)c1cc2c(s1)C(=O)c1scc(C(C)OC(C)=O)c1C2=O (stereo not given),90.8% (active),93.4% (active),92.5% (active),91.9% (active),91.7% (active),91.3% (active)
